# The OligoGym collection
# What was measured:
# Assay in all cases: pooled miR-30 sensor sort-seq; sequence = guide strand
# Settings in all cases: shRNA
# TDRD7 = molecular target: TDRD7
# TDRD10 = molecular target: TDRD10
# TDRKH = molecular target: TDRKH
# TCTN3 = molecular target: TCTN3
# TGFB1I1 = molecular target: TGFB1I1
# THNSL1 = molecular target: THNSL1
# THOC7 = molecular target: THOC7
# TIMM44 = molecular target: TIMM44
# TMEFF2 = molecular target: TMEFF2
# TMEM218 = molecular target: TMEM218
# TMEM8B = molecular target: TMEM8B
# TNFAIP6 = molecular target: TNFAIP6
# TNPO2 = molecular target: TNPO2
# TPPP2 = molecular target: TPPP2
# TP53I13 = molecular target: TP53I13
# TPPP3 = molecular target: TPPP3
# TP73 = molecular target: TP73
# TRAPPC2 = molecular target: TRAPPC2
# TRIM38 = molecular target: TRIM38
# TRMT1 = molecular target: TRMT1
# TSC1 = molecular target: TSC1
# TTLL3 = molecular target: TTLL3
# TULP4 = molecular target: TULP4
# Also: reference of the scale not given here.
sequence,measurement,setting,value
TAGTGTAGGGAAACCTAGCTGT,sensor-assay potency score (higher = more potent),TDRD7,-0.0859
TTTGTGGACATCAAGAGGGTTG,sensor-assay potency score (higher = more potent),TDRD10,-0.333
TAAATTATCACTCATTTCCTTA,sensor-assay potency score (higher = more potent),TDRD7,-0.487
ATCTTCTGAAACTTTCTCCAGT,sensor-assay potency score (higher = more potent),TDRKH,-0.507
TTTCCTTTGTCTCTTAACGGTG,sensor-assay potency score (higher = more potent),TDRD7,-1.32
TAGAAGGTACAGAATTTCCTCC,sensor-assay potency score (higher = more potent),TDRD10,0.0428
TTTGCTTGTATTCACGAACAGT,sensor-assay potency score (higher = more potent),TDRD10,-0.914
TTTCTTGTAGAAACCGAGGTGG,sensor-assay potency score (higher = more potent),TDRD7,0.248
TATCGTACAGAACAACAAGTGG,sensor-assay potency score (higher = more potent),TDRD7,-0.96
TTATAAGTCTTGATAGTAGTAA,sensor-assay potency score (higher = more potent),TDRKH,-0.315
TTTTCTTCTATGTCTTCAGGAA,sensor-assay potency score (higher = more potent),TDRKH,0.0327
TTTTGTGGACATCAAGAGGGTT,sensor-assay potency score (higher = more potent),TDRD10,-0.194
TGACTTGTCACATATAGCCTTC,sensor-assay potency score (higher = more potent),TDRD7,-0.332
TTTTACTCTCTAGGAAACCTGC,sensor-assay potency score (higher = more potent),TCTN3,-1.11
AAGTCGTCGCTGTCTAGGCTGC,sensor-assay potency score (higher = more potent),TDRD10,-0.771
TCTGTGTCCACATCAATCCGAG,sensor-assay potency score (higher = more potent),TDRKH,-0.281
TTAACCACAGCACTGCATCTGG,sensor-assay potency score (higher = more potent),TDRD7,-0.0871
TTTAGGATGTGCAACGCCGAGT,sensor-assay potency score (higher = more potent),TDRD10,-0.733
TTCAATGACTGTCTGCACCAGT,sensor-assay potency score (higher = more potent),TDRD7,0.309
TTCACGAACAGTTTTCGCTTGT,sensor-assay potency score (higher = more potent),TDRD10,0.41
TTAATATTGGCTCCTTGCCGGC,sensor-assay potency score (higher = more potent),TDRKH,-1.54
TCATCTGTGATGTTGAACTGAG,sensor-assay potency score (higher = more potent),TGFB1I1,-0.542
TTCCTGAAGCAACCGATCTAGC,sensor-assay potency score (higher = more potent),TGFB1I1,-0.825
TATAATTGCAACTTGGTGGGAT,sensor-assay potency score (higher = more potent),THNSL1,0.997
TTCGTATTCGTTTTGCTTGAAG,sensor-assay potency score (higher = more potent),THOC7,-0.51
TTCCTGAGCTTCTTCTACCTCT,sensor-assay potency score (higher = more potent),THOC7,-0.111
TATCCTTTGCTTATCATTCTTA,sensor-assay potency score (higher = more potent),THNSL1,0.234
TTTTGCTTGAAGAATTTGCTTT,sensor-assay potency score (higher = more potent),THOC7,-0.308
TTTTCGTATTCGTTTTGCTTGA,sensor-assay potency score (higher = more potent),THOC7,-0.919
TTTATTGCAGGAGCCACAGAGG,sensor-assay potency score (higher = more potent),TGFB1I1,-1.1
TATGACACAACAACCTAGTTTC,sensor-assay potency score (higher = more potent),THNSL1,-0.543
TTAAGTTCCTGAAGCAACCGAT,sensor-assay potency score (higher = more potent),TGFB1I1,-0.211
TTCGTCATACTTCATCTTCATC,sensor-assay potency score (higher = more potent),TIMM44,-1.59
TTGTCTGTGTGCAATCCACTTT,sensor-assay potency score (higher = more potent),TGFB1I1,0.0751
TTTGTCTCCAACAAGAGAGTGG,sensor-assay potency score (higher = more potent),THNSL1,-0.0448
TTGTGGAGCTCACCACCGGTGG,sensor-assay potency score (higher = more potent),TGFB1I1,-1.9
TAATGTGTGAAAGATGCTCTAA,sensor-assay potency score (higher = more potent),THOC7,0.0139
TTTGTGGAGCTCACCACCGGTG,sensor-assay potency score (higher = more potent),TGFB1I1,-1.15
TAAGAAGAACATGAAACTGTTT,sensor-assay potency score (higher = more potent),THOC7,-0.283
TTCTTTAATCTTTAAAGCCTGC,sensor-assay potency score (higher = more potent),THNSL1,-0.791
ATTTGTGGAGCTCACCACCGGT,sensor-assay potency score (higher = more potent),TGFB1I1,-0.966
TTGCTCATTACCAACATCCTGT,sensor-assay potency score (higher = more potent),THNSL1,0.41
TGAGACATGATTTCATCTGTGA,sensor-assay potency score (higher = more potent),TGFB1I1,0.918
TTTAATGAAACTCTTCACTAGC,sensor-assay potency score (higher = more potent),THOC7,0.0596
TTCCGTAGCACCTCGCTCGTCC,sensor-assay potency score (higher = more potent),TIMM44,1.18
TTTCCGTCTCAATTCCAGCTTA,sensor-assay potency score (higher = more potent),THOC7,-0.243
TATAGGTGGAGTTAATAGCTGC,sensor-assay potency score (higher = more potent),THNSL1,-0.591
ATCACTTTTACTGACTTCGTGA,sensor-assay potency score (higher = more potent),TIMM44,0.235
TTTACTGACTTCGTGAAGGCTC,sensor-assay potency score (higher = more potent),TIMM44,0.133
TCTTTTCTTATCTTCAGACTGG,sensor-assay potency score (higher = more potent),TGFB1I1,-0.149
TAAGTTCCTGAAGCAACCGATC,sensor-assay potency score (higher = more potent),TGFB1I1,-1.43
TATGCTACATTCTATTTCCTTG,sensor-assay potency score (higher = more potent),THOC7,-0.777
TTTTCTTATCTTCAGACTGGTC,sensor-assay potency score (higher = more potent),TGFB1I1,-0.967
TATCTGTGCTCTTTCTACGTAG,sensor-assay potency score (higher = more potent),THNSL1,-0.49
TTTGAGAATATCTATTGACGGT,sensor-assay potency score (higher = more potent),THNSL1,-0.0842
TTGAGAATATCTATTGACGGTG,sensor-assay potency score (higher = more potent),THNSL1,-0.169
TAGCTTCATAGCACCAGTCTTT,sensor-assay potency score (higher = more potent),TIMM44,-0.701
ATCTAGTAGAGGTACATCCAGG,sensor-assay potency score (higher = more potent),THNSL1,-1.3
TATACTAGAAAAACATTTCTGT,sensor-assay potency score (higher = more potent),THNSL1,0.647
TTCTTGTTTGACATTATCTAGC,sensor-assay potency score (higher = more potent),TIMM44,-0.514
TAAGTAGCTTCATAGCACCAGT,sensor-assay potency score (higher = more potent),TIMM44,-0.441
TAATTCTCCGATCATCTCCAGC,sensor-assay potency score (higher = more potent),THOC7,-0.503
TTTGCTTGAAGAATTTGCTTTT,sensor-assay potency score (higher = more potent),THOC7,-0.209
TAGAACACTGTAGTCCTTTTTT,sensor-assay potency score (higher = more potent),TMEFF2,-1.55
AAAAAAATGACAGAGAACCTCG,sensor-assay potency score (higher = more potent),TMEM218,0.153
ATGTAGAAGTAGTTGTCCCGGG,sensor-assay potency score (higher = more potent),TMEM8B,-0.575
ATAATTGTGTGTGCGCAGCAGC,sensor-assay potency score (higher = more potent),TMEM8B,-0.93
TATTTCAACATAATCAGCCAAG,sensor-assay potency score (higher = more potent),TNFAIP6,-1.38
TTCTCTGTGGTACACACCGGCT,sensor-assay potency score (higher = more potent),TNFAIP6,-1.32
TTTTCCAGCAGTGTCTTGGGTG,sensor-assay potency score (higher = more potent),TNPO2,-0.0437
TTGACACCGATCATCATGCAGA,sensor-assay potency score (higher = more potent),TNPO2,-0.349
TGTAACCACTCACATAGCCTGT,sensor-assay potency score (higher = more potent),TPPP2,-0.785
TTCTTGGCCTTGACTTTGCTGA,sensor-assay potency score (higher = more potent),TPPP2,-0.996
TGAGCCTCTGTCCTGGAGCTGG,sensor-assay potency score (higher = more potent),TP53I13,-1.27
ACTGTCGTCCAGGATGTCCTGC,sensor-assay potency score (higher = more potent),TPPP3,-0.739
TTGCTGGTGTCTGTCAAACGGT,sensor-assay potency score (higher = more potent),TPPP2,-1.11
TGGAGCAGACTGTCCTTCGTTG,sensor-assay potency score (higher = more potent),TP73,-1.24
TTATTGTTTTCCAAGCTCCCTG,sensor-assay potency score (higher = more potent),TPPP2,-0.417
TTGGTGACACCTGCGGAGGCAG,sensor-assay potency score (higher = more potent),TP53I13,-1.23
TTGTTGTTCATTTCAGTGCCAC,sensor-assay potency score (higher = more potent),TPPP2,0.0122
TTGGGAGGTGAAATACTCGATG,sensor-assay potency score (higher = more potent),TP73,-0.725
TTGCCATTCATCTCTTGCCCAC,sensor-assay potency score (higher = more potent),TPPP3,-1.13
TCTGGTTCCAGAGAGCTCCAGA,sensor-assay potency score (higher = more potent),TP73,0.275
TGTAGCTGCCGAACTGTGCGGG,sensor-assay potency score (higher = more potent),TP73,-0.215
TCTTTGAACTGTTGAAACGTGA,sensor-assay potency score (higher = more potent),TPPP2,-0.298
TACACAGCTGCTGTTACACATG,sensor-assay potency score (higher = more potent),TP73,-0.991
TCACTCTTGGTGACACCTGCGG,sensor-assay potency score (higher = more potent),TP53I13,-0.664
TTGGGTGTAGCTGCCGAACTGT,sensor-assay potency score (higher = more potent),TP73,-0.212
TTTTGCTTTAGTGACGCCCACA,sensor-assay potency score (higher = more potent),TPPP3,-1.34
TAGAGTTTCTTCAAGAGCGGGG,sensor-assay potency score (higher = more potent),TP73,0.308
TTTCCGTCAGCCACCTTGCAGT,sensor-assay potency score (higher = more potent),TPPP3,-0.592
TTGTAAACAGGCATGGCCCGGA,sensor-assay potency score (higher = more potent),TP73,0.143
TTACACATGAAGTTGTACAGGA,sensor-assay potency score (higher = more potent),TP73,1.03
TCGAAGTAGGTGCTGTCTGGTT,sensor-assay potency score (higher = more potent),TP73,-0.818
TCGGAAGTTTCTGTGCAGCCGT,sensor-assay potency score (higher = more potent),TP53I13,-0.684
TTGTCAGTCATCTCTTCCCGTC,sensor-assay potency score (higher = more potent),TPPP2,-0.714
TAGTACGTGTCCTCGTCTCCAT,sensor-assay potency score (higher = more potent),TP73,-0.503
TAGCCATACAAGCATAGGCCAG,sensor-assay potency score (higher = more potent),TP53I13,-1.71
TTGTTGCTTTAGTAGCGCCAGT,sensor-assay potency score (higher = more potent),TPPP2,-1.46
TTGAACAGACACAGCCCCCTGG,sensor-assay potency score (higher = more potent),TP53I13,0.146
TTGAACTGTTGAAACGTGATGG,sensor-assay potency score (higher = more potent),TPPP2,0.216
TAGAGGAAGGTGACATCCTCAG,sensor-assay potency score (higher = more potent),TP53I13,-0.655
TTGATGATTCTCCAAACGCAGC,sensor-assay potency score (higher = more potent),TPPP2,-1.67
TTGTGGGAGCCCGTGTATCTGC,sensor-assay potency score (higher = more potent),TPPP3,-1.44
TTGGTCGCCAGCTCTTCCAGGG,sensor-assay potency score (higher = more potent),TPPP3,-0.176
TTTAGTGACGCCCACATTGGCT,sensor-assay potency score (higher = more potent),TPPP3,-0.692
TTTCACGACGTCGGTCACGTGC,sensor-assay potency score (higher = more potent),TP73,-1.03
TTGTAACCACTCACATAGCCTG,sensor-assay potency score (higher = more potent),TPPP2,-0.748
TTGAACTCCTCATAGTTGATGA,sensor-assay potency score (higher = more potent),TPPP3,-0.547
TTGTAGGCGCTCACGTAGCCAC,sensor-assay potency score (higher = more potent),TPPP3,-1.01
TTTGCTGAACACGATGTCCACG,sensor-assay potency score (higher = more potent),TPPP2,-0.579
TATTCCATCTTCTTGTCTTATG,sensor-assay potency score (higher = more potent),TRAPPC2,-1.41
TATATAAATCATAAACATCAGT,sensor-assay potency score (higher = more potent),TRAPPC2,-0.905
TTTTGTCACAGCTTTCTGGAGC,sensor-assay potency score (higher = more potent),TRIM38,-0.543
TTTCTTTTTGCACAGCCTGAGG,sensor-assay potency score (higher = more potent),TRIM38,-1.54
TCGGTGACTGTCGTCTCCTGGA,sensor-assay potency score (higher = more potent),TRMT1,-1.21
TTGTTCTGAAGCAGCCTGCGTC,sensor-assay potency score (higher = more potent),TRMT1,-0.663
TTCTCTTGTAACTTCAACTGAT,sensor-assay potency score (higher = more potent),TSC1,0.432
TTTGCCTTTGGCCTTGACCTTC,sensor-assay potency score (higher = more potent),TTLL3,-0.876
TTGAAATTTATCCTCTGTGGAG,sensor-assay potency score (higher = more potent),TULP4,-0.662
